“And” between values parts separate entries of the source, which are not always exact repeats. Identical values can stand only once. Results filed as inconclusive are left out. The source made the active and inactive calls. Unless noted, calls follow the shape of the dose curve; as a rule, active = well fitted curve in the direction sought with a large enough effect; inconclusive = small, poorly fitted or top-dose-only effect, or another doubt; inactive = no such curve, though single readings can be large; an effect the other way counts as inactive or inconclusive.
Columns and labels:
[1] = target: Lysosomal acid glucosylceramidase (Homo sapiens) (UniProt P04062); experiment: Glucocerebrosidase-p2 (AID 348; in the data active = potency below about 10 µM; also: potency is read from the fitted curve at half-maximal effect); details: purified GBA, blue fluorogenic substrate, 40 min
Sequence of Lysosomal acid glucosylceramidase (Homo sapiens) (P04062 whole entry, looked up): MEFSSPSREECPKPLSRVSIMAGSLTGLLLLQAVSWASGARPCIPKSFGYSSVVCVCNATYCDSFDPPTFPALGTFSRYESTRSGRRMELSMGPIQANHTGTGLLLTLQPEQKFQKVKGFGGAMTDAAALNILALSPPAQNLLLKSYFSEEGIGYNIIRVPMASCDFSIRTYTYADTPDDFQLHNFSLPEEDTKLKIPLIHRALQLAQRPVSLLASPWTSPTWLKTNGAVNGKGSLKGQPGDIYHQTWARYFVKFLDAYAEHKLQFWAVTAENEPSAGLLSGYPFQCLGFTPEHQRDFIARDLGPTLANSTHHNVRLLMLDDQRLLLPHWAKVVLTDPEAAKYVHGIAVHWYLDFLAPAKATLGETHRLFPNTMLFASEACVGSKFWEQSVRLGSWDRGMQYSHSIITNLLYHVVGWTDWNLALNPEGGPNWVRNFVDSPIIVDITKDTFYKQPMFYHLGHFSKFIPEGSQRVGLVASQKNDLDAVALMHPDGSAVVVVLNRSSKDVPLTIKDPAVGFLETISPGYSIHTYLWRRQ
How it was run: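 Normal human glucocerebrosidase (0.2 nM) with blue fluorogenic substrate (80 uM final) in citrate/phosphate pH 5.9 with 10mM sodium taurocholate, 0.01% tween-20; 40 min RT, NaOH/glycine stop; fluorescence Ex 365/Em 440; AC50 from a titration from 0.6 nM upwards.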

[2] = Cell Viability - H-4-II-E (AID 543); details: H-4-II-E rat hepatoma viability; series mostly up to 92.2 µM;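 also: cells exposed to compound for 40 hours; % is scaled to controls: 0 for no effect and ±100 for the full control effect; nearly all actives have a fitted effect of over 35% in size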
How it was run: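 AC50 from Hill-modelled qHTS concentration-response curves. H-4-II-E rat hepatoma cells in complete medium, 40 hr exposure at 37 °C, viability by CellTiter-Glo ATP luminescence.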

[3] = Cellular Toxicity (caspase-3) Hek293 (AID 664); details: HEK293 caspase-3 activation, DMSO = 0%, 100 µM tamoxifen = 100%; series mostly up to 92.2 µM;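 also: cells exposed to compound for 16 h at 37 °C before readout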
How it was run: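 Apoptosis readout: Caspase-Glo 3/7 signal in human HEK293 cells following 16-hour compound incubation. Responses scaled between DMSO baseline and 100 uM tamoxifen.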

[4] = MultiTox-Fluor Cytotoxicity Assay - LYMP1-002 - Live Cells (AID 955); details: LYMP1-002 lymphoblastoid live-cell protease fluorescence viability; series mostly up to 46.1 µM; also: % is scaled to controls: 0 for no effect and ±100 for the full control effect
How it was run: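 In this qHTS viability format, lymphoblastoid cells (LYMP1-002, human) received compound for 16 hr at 37 C. Fluorogenic GF-AFC cleavage by viable cells was detected at 405/510 nm after 1 h at room temperature.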

[5] = Cell Viability - LYMP2-015 (AID 971); details: LYMP2-015 lymphoblastoid cell viability; series mostly up to 92.2 µM; also: nearly all actives have a fitted effect of over 55% in size; also: potency is read from the fitted curve at half-maximal effect
How it was run: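 AC50 values reflect Hill-model fits of ATP-based luminescence (CellTiter-Glo) from a human lymphoblastoid line, 2500 cells/well, treated 24 hr at 37 C.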

[6] = target: Peroxisome proliferator-activated receptor gamma (Homo sapiens) (UniProt P37231); experiment: qHTS assay for small molecule antagonists of peroxisome proliferator-activated receptor gamma signaling (AID 588537; active = well fitted inhibition curve with a large enough effect in the signal ratio, with a control signal flat, not every such curve was filed as active; the % refers to the signal ratio;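 also: reporter cells co-stimulated with 50 nM rosiglitazone agonist during compound treatment; % of control where 0% means no effect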); details: HEK293 PPARg-UAS-bla, beta-lactamase ratio, antagonist mode; series mostly up to 76.8 µM
Sequence of Peroxisome proliferator-activated receptor gamma (Homo sapiens) (P37231 whole entry, looked up): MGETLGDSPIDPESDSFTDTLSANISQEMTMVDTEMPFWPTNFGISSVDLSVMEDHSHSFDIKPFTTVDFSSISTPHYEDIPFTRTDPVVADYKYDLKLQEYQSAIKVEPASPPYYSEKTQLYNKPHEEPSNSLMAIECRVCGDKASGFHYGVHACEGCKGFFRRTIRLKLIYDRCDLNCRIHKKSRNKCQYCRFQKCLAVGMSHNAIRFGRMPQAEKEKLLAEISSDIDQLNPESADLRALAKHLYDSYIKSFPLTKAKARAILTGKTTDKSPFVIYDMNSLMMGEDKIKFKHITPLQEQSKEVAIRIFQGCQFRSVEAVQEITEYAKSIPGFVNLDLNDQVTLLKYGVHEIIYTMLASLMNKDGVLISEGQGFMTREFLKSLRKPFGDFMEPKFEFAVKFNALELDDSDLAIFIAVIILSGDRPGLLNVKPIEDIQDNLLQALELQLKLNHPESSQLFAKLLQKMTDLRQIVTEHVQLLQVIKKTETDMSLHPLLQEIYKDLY
How it was run: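 Cell-based beta-lactamase assay; GW9662 served as the antagonist control. Stimulation used rosiglitazone, final 50 nM, 16 h, 37 C.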

[7] = target: Voltage-gated inwardly rectifying potassium channel KCNH2 (Homo sapiens) (UniProt Q12809); experiment: qHTS Assay for Small Molecule Inhibitors of the Human hERG Channel Activity (AID 588834); details: U2OS BacMam hERG, FluxOR thallium flux fluorescence; series mostly up to 92.2 µM;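 also: lower thallium flux fluorescence means stronger hERG block; nearly all actives have a fitted effect of over 50% in size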; also: potency is read from the fitted curve at half-maximal effect
Sequence of Voltage-gated inwardly rectifying potassium channel KCNH2 (Homo sapiens) (Q12809 whole entry, looked up): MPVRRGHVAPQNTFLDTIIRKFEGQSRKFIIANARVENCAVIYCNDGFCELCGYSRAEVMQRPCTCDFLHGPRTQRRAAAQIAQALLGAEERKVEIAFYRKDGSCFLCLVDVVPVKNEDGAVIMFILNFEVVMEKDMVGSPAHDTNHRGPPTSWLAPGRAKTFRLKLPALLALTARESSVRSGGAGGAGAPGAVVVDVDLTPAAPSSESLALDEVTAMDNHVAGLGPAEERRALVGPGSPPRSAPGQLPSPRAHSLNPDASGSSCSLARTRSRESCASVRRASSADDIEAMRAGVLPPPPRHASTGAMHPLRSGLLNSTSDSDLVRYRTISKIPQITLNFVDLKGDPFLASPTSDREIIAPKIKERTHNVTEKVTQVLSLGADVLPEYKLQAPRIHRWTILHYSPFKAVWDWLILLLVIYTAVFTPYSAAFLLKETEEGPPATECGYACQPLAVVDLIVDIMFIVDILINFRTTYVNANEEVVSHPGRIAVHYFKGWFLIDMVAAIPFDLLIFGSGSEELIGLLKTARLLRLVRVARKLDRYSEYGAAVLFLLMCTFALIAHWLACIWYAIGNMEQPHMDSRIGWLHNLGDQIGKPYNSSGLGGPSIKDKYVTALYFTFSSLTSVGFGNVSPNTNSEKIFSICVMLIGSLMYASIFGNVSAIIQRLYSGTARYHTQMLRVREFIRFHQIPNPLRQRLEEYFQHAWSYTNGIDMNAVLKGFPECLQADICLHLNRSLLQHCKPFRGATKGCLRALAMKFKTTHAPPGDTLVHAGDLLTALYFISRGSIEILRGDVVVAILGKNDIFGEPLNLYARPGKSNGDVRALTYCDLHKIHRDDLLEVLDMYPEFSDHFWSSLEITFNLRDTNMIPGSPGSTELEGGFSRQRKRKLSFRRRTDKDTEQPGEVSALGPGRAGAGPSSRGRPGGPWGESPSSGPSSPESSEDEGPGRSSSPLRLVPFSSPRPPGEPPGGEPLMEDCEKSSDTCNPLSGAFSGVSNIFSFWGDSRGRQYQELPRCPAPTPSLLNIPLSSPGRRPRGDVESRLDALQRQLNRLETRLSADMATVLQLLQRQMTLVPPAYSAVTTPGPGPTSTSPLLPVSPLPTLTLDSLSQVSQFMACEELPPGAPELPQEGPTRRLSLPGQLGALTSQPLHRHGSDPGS
How it was run: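 Cells were infected with hERG-BacMam virus for 4 hrs at room temperature, grown overnight, then seeded at 2000/well. After dye loading and roughly 10 min compound treatment, thallium influx was triggered and fluorescence recorded.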

[8] = target: Nuclear receptor ROR-gamma (Homo sapiens) (UniProt P51449); experiment: qHTS assay for small molecule antagonists of the retinoid-related orphan receptor gamma (ROR-gamma) signaling pathway (AID 651802); details: ROR-gamma antagonist cell reporter assay; series mostly up to 92.2 µM;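 also: CHO cells with doxycycline-induced ROR-gamma expression; luciferase reporter luminescence driven by ROR response element; % is scaled to controls: 0 for no effect and ±100 for the full control effect; nearly all actives have a fitted effect of over 60% in size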
Sequence of Nuclear receptor ROR-gamma (Homo sapiens) (P51449 whole entry, looked up): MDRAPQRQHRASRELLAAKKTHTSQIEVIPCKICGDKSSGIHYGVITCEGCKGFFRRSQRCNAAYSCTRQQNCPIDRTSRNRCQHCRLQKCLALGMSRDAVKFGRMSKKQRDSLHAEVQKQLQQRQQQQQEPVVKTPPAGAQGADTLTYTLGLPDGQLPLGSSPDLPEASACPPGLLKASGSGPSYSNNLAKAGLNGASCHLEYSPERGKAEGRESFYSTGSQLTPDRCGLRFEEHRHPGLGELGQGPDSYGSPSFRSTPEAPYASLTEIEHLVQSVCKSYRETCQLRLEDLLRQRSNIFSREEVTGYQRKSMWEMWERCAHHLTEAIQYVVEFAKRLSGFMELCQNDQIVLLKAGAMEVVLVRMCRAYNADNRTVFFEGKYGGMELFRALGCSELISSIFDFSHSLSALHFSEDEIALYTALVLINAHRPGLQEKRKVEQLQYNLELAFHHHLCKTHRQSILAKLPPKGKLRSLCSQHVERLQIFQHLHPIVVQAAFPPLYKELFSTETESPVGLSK
How it was run: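 Doxycycline-induced reporter activity in engineered CHO cells (TET-inducible ROR, RORE-LUC) was measured by luminescence after 16hr compound exposure at 37C.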

[9] = qHTS assay for small molecule activators of the human pregnane X receptor (PXR) signaling pathway (AID 720659; call rule not given here; also: 0% is about no effect); details: DPX-2 HepG2 CYP3A4-luciferase, 24 h; series mostly up to 92.3 µM
[10] = target: Muscarinic acetylcholine receptor M1 (Rattus norvegicus) (UniProt P08482); experiment: qHTS Assay for Antagonists of Acetylcholine Muscarinic M1 Receptor: Measurement of IP-One Response (AID 944); details: CHO-M1 cells, IP-One HTRF, antagonist mode; series mostly up to 46.1 µM; also: nearly all actives have a fitted effect of over 75% in size; also: potency is read from the fitted curve at half-maximal effect
Sequence of Muscarinic acetylcholine receptor M1 (Rattus norvegicus) (P08482 whole entry, looked up): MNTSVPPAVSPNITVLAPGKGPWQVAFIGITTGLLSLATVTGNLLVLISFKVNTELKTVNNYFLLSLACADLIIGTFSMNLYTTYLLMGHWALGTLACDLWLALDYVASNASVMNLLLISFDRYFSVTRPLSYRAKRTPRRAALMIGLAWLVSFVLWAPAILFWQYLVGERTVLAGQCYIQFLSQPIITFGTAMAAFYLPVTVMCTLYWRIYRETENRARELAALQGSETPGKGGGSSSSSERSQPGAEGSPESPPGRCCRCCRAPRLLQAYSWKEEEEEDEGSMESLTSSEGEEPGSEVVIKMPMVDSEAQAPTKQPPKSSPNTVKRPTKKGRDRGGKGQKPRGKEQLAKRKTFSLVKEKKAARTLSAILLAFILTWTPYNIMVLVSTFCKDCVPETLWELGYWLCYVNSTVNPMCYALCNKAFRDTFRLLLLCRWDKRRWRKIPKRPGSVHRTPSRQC
How it was run: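 Antagonism was measured as loss of carbachol-driven (EC80) IP1 accumulation in CHO cells carrying rat M1, using a homogeneous IP-One TR-FRET kit read at 620 and 665 nm.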

[11] = target: Estrogen receptor (Homo sapiens) (UniProt P03372); experiment: qHTS assay for small molecule agonists of estrogen receptor alpha signaling (AID 588514; calls by dose curve;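 also: 0% = vehicle only and 100% = reference agonist; nearly all actives have a fitted effect of over 70% in size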); details: ER-alpha-UAS-bla HEK293, beta-lactamase ratio, 18 h; series mostly up to 76.8 µM
Sequence of Estrogen receptor (Homo sapiens) (P03372 whole entry, looked up): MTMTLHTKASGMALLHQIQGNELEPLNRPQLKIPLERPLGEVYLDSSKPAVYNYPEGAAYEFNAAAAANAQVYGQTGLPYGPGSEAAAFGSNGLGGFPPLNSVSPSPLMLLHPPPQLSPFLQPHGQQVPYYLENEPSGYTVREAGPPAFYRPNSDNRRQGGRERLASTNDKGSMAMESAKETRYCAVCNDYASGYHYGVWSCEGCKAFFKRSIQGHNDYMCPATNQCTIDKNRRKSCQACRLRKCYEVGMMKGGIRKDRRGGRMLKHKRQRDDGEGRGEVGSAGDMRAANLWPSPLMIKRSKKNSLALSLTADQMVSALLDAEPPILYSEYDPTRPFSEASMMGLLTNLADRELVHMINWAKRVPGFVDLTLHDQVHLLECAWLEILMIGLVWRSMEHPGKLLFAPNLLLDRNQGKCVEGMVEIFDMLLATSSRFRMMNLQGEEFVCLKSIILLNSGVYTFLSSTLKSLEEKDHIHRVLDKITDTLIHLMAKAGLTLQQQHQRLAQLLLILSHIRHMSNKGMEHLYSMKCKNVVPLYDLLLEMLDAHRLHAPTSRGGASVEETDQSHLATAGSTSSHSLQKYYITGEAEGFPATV
How it was run: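 Fluorescence from CCF4 cleavage reports ER-alpha-driven beta-lactamase expression in HEK 293 cells treated 18 hrs at 37 C. Data normalized to 17-beta-estradiol (20 nM) and DMSO, fitted to Hill equation.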

[12] = target: Thyroid hormone receptor beta (Homo sapiens) (UniProt P10828); experiment: qHTS assay for small molecule agonists of thyroid hormone receptor beta signaling (AID 588545; calls by dose curve); details: TR-UAS-bla GripTite HEK 293, beta-lactamase ratio, agonist mode, 18 h, percent of T3 response, DMSO as zero; series mostly up to 76.7 µM
Sequence of Thyroid hormone receptor beta (Homo sapiens) (P10828 whole entry, looked up): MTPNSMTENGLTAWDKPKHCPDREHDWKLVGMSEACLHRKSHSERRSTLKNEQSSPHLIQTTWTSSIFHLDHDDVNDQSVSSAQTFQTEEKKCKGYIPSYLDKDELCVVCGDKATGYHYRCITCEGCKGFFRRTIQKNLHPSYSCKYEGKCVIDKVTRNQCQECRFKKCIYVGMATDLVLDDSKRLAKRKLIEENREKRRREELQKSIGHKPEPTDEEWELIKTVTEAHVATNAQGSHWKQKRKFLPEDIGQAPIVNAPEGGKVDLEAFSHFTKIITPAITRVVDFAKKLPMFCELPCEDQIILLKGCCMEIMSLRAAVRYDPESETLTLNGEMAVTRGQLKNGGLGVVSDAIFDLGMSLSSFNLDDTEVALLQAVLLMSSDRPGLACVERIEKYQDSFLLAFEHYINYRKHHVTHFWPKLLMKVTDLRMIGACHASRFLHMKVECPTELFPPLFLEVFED
How it was run: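 HEK 293 TR-UAS-bla; agonist mode; 18 hrs, 37 C; CCF4, ex 405/em 460 and 530 nm; norm. T3 10 nM = 100%, DMSO = 0%; Hill fit → EC50, efficacy.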

[13] = Cell Viability - LYMP2-006 (AID 978); details: LYMP2-006 lymphoblastoid cell viability, qHTS; series mostly up to 92.2 µM;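 also: potency is read from the fitted curve at half-maximal effect; cells exposed to compound for 24 hours; nearly all actives have a fitted effect of over 60% in size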
How it was run: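 Concentration-dependent loss of intracellular ATP in a human lymphoblastoid line after 24 hr treatment at 37 C was measured by CellTiter-Glo luminescence, with AC50 values obtained from standard Hill-equation modelling.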

[14] = qHTS assay for small molecule disruptors of the mitochondrial membrane potential - 1 hr assay (AID 651754; calls by dose curve; also: % is scaled to controls: 0 for no effect and ±100 for the full control effect; nearly all actives have a fitted effect of over 35% in size); details: series mostly up to 92.2 µM
How it was run: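 In this qHTS format, a 1 hr compound treatment of HepG2 cells precedes Mito-MPS staining, and membrane potential is judged from aggregate (red) against monomer (green) fluorescence intensity.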

[15] = Cell Viability - LYMP2-004 (AID 966); details: LYMP2-004 lymphoblastoid cell viability, qHTS; series mostly up to 92.2 µM;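 also: plate controls were DMSO only for no effect and tetraoctylammonium bromide control for full effect; nearly all actives have a fitted effect of over 65% in size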
How it was run: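 Viable-cell number estimated from ATP luminescence (CellTiter-Glo) in 2500 human lymphoblastoid cells/well after 24 hr at 37 C with compound. AC50 fitted to the standard Hill equation.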

[16] = Cell Viability - LYMP2-005 (AID 967); details: LYMP2-005 lymphoblastoid cell viability; series mostly up to 92.2 µM;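 also: plate controls were DMSO only for no effect and 92 µM tetraoctylammonium bromide control for full effect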
How it was run: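 qHTS viability screen in LYMP2-005 cells: 24 h at 37 C with compound, ATP luminescence via CellTiter-Glo, AC50 from Hill curves.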

[17] = Cell Viability - LYMP2-023 (AID 975); details: LYMP2-023 lymphoblastoid cell viability; series mostly up to 92.2 µM;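 also: cellular ATP measured by luciferase luminescence as viability proxy; cells exposed to compound for 24 hours at 37 °C; plate controls were DMSO only for no effect and 92 µM tetraoctylammonium bromide control for full effect; nearly all actives have a fitted effect of over 55% in size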
How it was run: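 In this qHTS, ATP-based luciferase luminescence (CellTiter-Glo) is quantified in human lymphoblastoid cells after 24 hr compound treatment at 37 C; tetraoctylammonium bromide serves as positive control. Concentration-response curves are Hill-fitted to give AC50.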

[18] = target: Glucocorticoid receptor (Homo sapiens) (UniProt P04150); experiment: qHTS assay for small molecule agonists of glucocorticoid receptor signaling (AID 588532; active = well fitted curve in the direction sought with a large enough effect in the signal ratio, with a control signal flat; the % refers to the signal ratio;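 also: 100% = dexamethasone at 0.1 µM and 0% = DMSO only wells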); details: HeLa MMTV-bla, beta-lactamase ratio, agonist, 18 h; active compounds read high; percent of dexamethasone control, DMSO zero
Sequence of Glucocorticoid receptor (Homo sapiens) (P04150 whole entry, looked up): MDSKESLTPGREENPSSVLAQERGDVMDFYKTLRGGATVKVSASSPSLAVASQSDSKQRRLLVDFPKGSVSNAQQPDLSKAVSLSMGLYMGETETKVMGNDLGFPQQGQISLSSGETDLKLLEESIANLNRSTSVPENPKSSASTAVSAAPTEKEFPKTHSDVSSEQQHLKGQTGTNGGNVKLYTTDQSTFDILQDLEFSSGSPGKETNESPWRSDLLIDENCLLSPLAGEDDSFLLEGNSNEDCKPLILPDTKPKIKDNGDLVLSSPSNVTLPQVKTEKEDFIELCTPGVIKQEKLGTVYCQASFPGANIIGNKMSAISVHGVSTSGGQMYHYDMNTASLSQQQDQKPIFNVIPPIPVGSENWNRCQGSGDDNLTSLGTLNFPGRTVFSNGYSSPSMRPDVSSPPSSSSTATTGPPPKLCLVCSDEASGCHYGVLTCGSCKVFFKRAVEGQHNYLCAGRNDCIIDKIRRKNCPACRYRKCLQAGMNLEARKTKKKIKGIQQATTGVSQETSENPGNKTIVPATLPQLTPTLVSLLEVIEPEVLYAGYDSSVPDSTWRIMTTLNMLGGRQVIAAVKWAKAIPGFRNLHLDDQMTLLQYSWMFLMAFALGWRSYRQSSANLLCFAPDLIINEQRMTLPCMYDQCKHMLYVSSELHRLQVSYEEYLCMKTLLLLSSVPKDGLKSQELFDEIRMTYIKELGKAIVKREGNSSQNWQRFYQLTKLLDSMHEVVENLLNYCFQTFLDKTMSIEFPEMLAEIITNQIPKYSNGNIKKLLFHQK
How it was run: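 Agonist-mode qHTS: GRE-driven beta-lactamase in HeLa cells exposed 18 h to titrated compounds (up to 92 uM), then CCF4 ratio read after 2 h at RT; Hill-fitted EC50, efficacy relative to 0.1 uM dexamethasone.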

[19] = target: Glucocorticoid receptor (Homo sapiens) (UniProt P04150); experiment: qHTS assay for small molecule antagonists of glucocorticoid receptor signaling (AID 588533; active = well fitted inhibition curve with a large enough effect in the signal ratio, with a control signal flat, not every such curve was filed as active; the % refers to the signal ratio;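 also: cells stimulated with 2 nM dexamethasone as agonist; % is scaled to controls: 0 for no effect and ±100 for the full control effect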); details: HeLa MMTV-bla, GRE beta-lactamase ratio, antagonist mode, 18 h; series mostly up to 76.8 µM
How it was run: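 Antagonist-mode qHTS: compound titrations added to GRE-bla HeLa cells, then dexamethasone 2 nM final; 18 h, 37 C. CCF4 FRET fluorescence normalized to dexamethasone and DMSO; IC50 from Hill fit.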

[20] = qHTS assay for environmental chemicals that activate the Aryl hydrocarbon Receptor (AhR) signaling pathway (AID 651777); details: 1A2-DRE human hepatoma cells, luciferase, 24 h; activation: active compounds read high; also: % of control where 0% means no effect; nearly all actives have a fitted effect of over 15% in size
How it was run: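 1A2-DRE human hepatoma reporter line; 1,200 cells/well; cmpd or DMSO 24 h, 37 C/5% CO2; One-Glo 30 min RT; luciferase lum.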

O=C(c1ccncc1)N1CCC[C@@]2(CCN(Cc3nccs3)C2)C1
inactive: Potency [1] > 11.4 µM

O=C(Nc1cccc(F)c1)N1CC[C@@]2(CCCN(C(=O)Oc3ccccc3)C2)C1
inactive: Potency [1] > 11.4 µM

C=CCc1ccc(OC)cc1
inactive: Potency [2] | outcome [3] | outcome [4] | Potency [5] | Potency [6] | Potency [7] | Potency [8] | outcome [9]

CC(C)NC(=O)N1CCC2(CCNCC2)CC1
inactive: Potency [1] > 11.4 µM

COc1ccc2c(c1OC)C(=O)O[C@H]2[C@H]1c2cc3c(cc2CCN1C)OCO3
inactive: Potency [10]

NC[C@H](O)c1ccc(O)cc1
inactive: Potency [10]

CN1CCCC2(CCN(C(=O)c3ccco3)CC2)C1
inactive: Potency [1] > 11.4 µM

CN1CC[C@]2(C)c3cc(O)ccc3N(C)[C@@H]12
inactive: Potency [10]

COc1ccc(OC)c([C@H](O)[C@H](C)N)c1
inactive: Potency [10]

CS(=N)(=O)CC[C@@H](N)C(=O)O (stereo not given in full)
inactive: Potency [10]

CC(C)N(CC[C@@](C(N)=O)(c1ccccc1)c1ccccn1)C(C)C
active: Potency [10] 5.62 µM and 6.31 µM

CNC(=O)N(C)c1nnc(C(C)(C)C)s1
inactive: Potency [11] | Potency [6] | outcome [12]

O=C1C(Cl)=C(Cl)C(=O)C(Cl)=C1Cl
inactive: Potency [14] | outcome [9]
active: Potency [5] 39.8 µM | Potency [13] 31.6 µM | Potency [7] 44.7 µM

O=C(O)COc1ccc(Cl)cc1Cl
inactive: outcome [3] | outcome [4] | Potency [15] | Potency [16] | Potency [5] | Potency [17] | activation [18] -2.35% [middle of 4 runs] | Potency [19] | Potency [7] | Potency [14] | outcome [9]

CCNc1nc(Cl)nc(NC(C)C)n1
inactive: Potency [2] | outcome [3] | outcome [4] | Potency [15] | Potency [16] | Potency [17] | Potency [11] | activation [18] -2.38% and -6.25% | Potency [19] | Potency [6] | outcome [12] | activation [20] -0.785% and 0.245% | Potency [8]
